# This is one part of the list. The true hit rate is not given.
# B1: VH:VL chains; a variant is named by its letters at X, in order (parent)
# chain 1: QVQLVQSGAEVKKPGASVKVSCKASGYTFTDYXMHWVRQAPGQGLEWMGXVNPNXXXTTYNQKFEGRVTMTTDTSTSTAYMELRSLRSDDTAVYYCARXNXLDXWGQGTTVTVSS
# chain 2: DIQMTQSPSSLSASVGDRVTITCSVSSSVSSIYLHWYQQKPGKAPKLLIYSTSNLASGVPSRFSGSGSGTDFTLTISSLQPEDFATYYCQVYSGYPLTFGGGTKVEIK
# Variants of: B1
# Assay: yeast display scFab, FACS + sequencing
# Details: with MET
# In short: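 For FACS, yeast displaying a heavy-chain CDR mutant scFab library were labelled with 1 nM HGFR-Fc and anti-Myc (PBSB, 1% milk, 3 h, room temperature), and the top 50% antigen-positive cells were gated. Input and round-3 sorted populations were deep sequenced in two replicates. The binding call was positive for sequences occurring in both antigen-positive samples and negative for sequences occurring only in input.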
row,Variant,antigen binding call
1,DGARNFGV,no binding
2,DTGANDWV,no binding
3,DATGGAAA,no binding
4,SRGRGAWD,binds
5,SKGGSAWD,no binding
6,SRGANAWD,no binding
7,SKGRGAWV,binds
8,SKAENAWV,no binding
9,SAGGGAWV,no binding
10,SAGRGDWD,no binding
11,SRGRGSWD,binds
12,SKGRGAWD,binds
13,DRGRDDLV,no binding
14,AATTDDAV,no binding
15,SGRGNAAD,no binding
16,ATTKSDGV,no binding
17,VEGGTDVA,no binding
18,DAGTGSGA,no binding
19,YRRRGDVV,binds
20,YRRRGVVV,binds
21,YERRNDVV,binds
22,YEGTGDVV,no binding

row,Variant,antigen binding call
1,YRARGVVV,no binding
2,YRRRGYVV,binds
3,SREGGVVV,no binding
4,YTRGADVV,no binding
5,YEGGTDVV,no binding
6,SGGRDSGV,no binding
7,AARADDSA,no binding
8,YRAEGYVV,binds
9,VGGGAAGV,no binding
10,YTEKTFSD,no binding
11,FRGRGFSA,no binding
12,YRGRGFSD,binds
13,YKGRGFSD,no binding
14,YRGRGFSA,binds
15,YRGRGVSD,binds
16,DTTGSDVY,no binding
17,ATGRAAGD,no binding
18,FRTGGSAD,binds
19,FRTEGSAD,binds
20,FETGGYVY,no binding
21,SEARSSSV,no binding
22,YATEGVWV,no binding

row,Variant,antigen binding call
1,DARGGSSV,no binding
2,AEREADWV,no binding
3,VETGNDVA,no binding
4,YRGGDYGA,no binding
5,YRGKDSGA,binds
6,YRGKDSGS,binds
7,YRGKDAGA,binds
8,VRGKGSSD,binds
9,VRGKGSSS,binds
10,VRAGDDSD,no binding
11,VRKKGVSS,no binding
12,VEGGGSSS,no binding
13,VRRGDSSD,binds
14,VTGTGSSD,no binding
15,VAGTGSSD,no binding
16,VTGGDSSD,no binding
17,VRTADDGA,no binding
18,VAATADVA,no binding
19,YKGRGYAV,binds
20,YKGEGYGV,no binding
21,YKGRGYLV,binds
22,YKGEGDLV,no binding

row,Variant,antigen binding call
1,YKETGYAV,binds
2,YKKTGYWV,no binding
3,YKEGAYAD,no binding
4,YKGRGSLV,binds
5,YGGRGYAV,no binding
6,DAARGDSA,no binding
7,AKGGGDVV,no binding
8,YAEEGVGY,no binding
9,YRARGAGA,binds
10,YRARGFGA,no binding
11,YRARGAVA,binds
12,YRARGVGA,binds
13,SEARSSSY,no binding
14,VEEEGAGV,no binding
15,DTTKSDGV,no binding
16,YRARSAVA,binds
17,DRARTFVA,no binding
18,SEARSAWA,no binding
19,YRARSSVA,binds
20,YRARSAWA,binds
21,YRERSSVA,binds
22,SEARSAVA,no binding

row,Variant,antigen binding call
1,AEERASAF,no binding
2,VAGTGAVV,no binding
3,VAEKGDLS,no binding
4,VTTKSDLA,no binding
5,SAGKDDLA,no binding
6,DEGGTDVY,no binding
7,YTARGVSF,no binding
8,YRARGSVF,binds
9,YRARGSLF,binds
10,FGAATDGV,no binding
11,DTREGDGA,no binding
12,FAGRDAVV,no binding
13,DGGKNAGD,no binding
14,VERGGDSY,no binding
15,YKKESDSY,no binding
16,YKRGSSSY,binds
17,FKARDSSA,no binding
18,FKRGSSSY,binds
19,DARGGSSY,no binding
20,YKRGGSSY,binds
21,FKRRDSVY,no binding

# Source: the emibetuzumab library of Makowski et al. (2022)
